# Results reported in PubChem BioAssay (EPA / NIEHS).
# Records with an inconclusive call do not appear. Activity calls are given as the source filed them. The calls were made as follows: active = hit-call score of the fitted dose curve at least 0.9, where 1 is the maximum; inconclusive = response in the unintended direction; inactive = score below 0.9.
# Experiment: ACEA_AR_agonist_AUC_viability: ACEA Biosciences xCELLigence Real-Time Cell Analysis on Androgen Receptor Agonism for Viability (AID 2283775);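 as to AC50: viability read 80 hours after compound addition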
# How it was run: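 22Rv1 cells; impedance growth kinetics; 8-pt 1:4 dilutions from 100 uM top final, ≤0.5% DMSO; n = 2; 80 h read; AUC viability, loss-of-signal vs DMSO.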
SMILES,outcome,AC50
O=C(O)COc1ccc(Cl)cc1,inactive,
Cc1cc(Cl)ccc1OC(C)C(=O)O (stereo not given),inactive,
Cc1cc(Cl)ccc1OCCCC(=O)O,inactive,
C=CC(Cl)CCl (stereo not given),inactive,
Oc1cc(Cl)c(Cl)cc1Cl,,64.8 µM (active)
CC(C)O.CC(C)O.OCCN(CCO)CCO.OCCN(CCO)CCO.[Ti],inactive,
O=[N+]([O-])c1ccccc1O,inactive,
O=[N+]([O-])c1ccc(Cl)c([N+](=O)[O-])c1,,22.3 µM (active)

# Experiment: ACEA_AR_antagonist_AUC_viability: ACEA Biosciences xCELLigence Real-Time Cell Analysis on Androgen Receptor Antagonism for Viability (AID 2283776);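 also: 22Rv1 human prostate cancer cells growing on impedance electrode plates; area under impedance growth curve at 80 h after dosing as viability; hits lower the growth signal relative to DMSO meaning cytotoxicity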
# How it was run: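 Real-time electrical impedance tracks 22Rv1 proliferation after continuous compound exposure (top 100 uM final, 1:4 steps, 8 concentrations). The 80 h area-under-curve serves as the cytotoxicity readout relative to DMSO.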
SMILES,AC50,outcome
CCC[CH2][Sn]([CH2]CCC)([CH2]CCC)[CH2]CCC,29.9 µM (active),
Cc1cc(Cl)ccc1O,,inactive
Oc1c(Br)cc(Br)cc1Br,,inactive
Cc1cc(Cl)ccc1OCCCC(=O)O,,inactive
CC(C)=CC1C(C(=O)OCc2cccc(Oc3ccccc3)c2)C1(C)C (stereo not given),,inactive
C=CC(Cl)CCl (stereo not given),4.53 µM (active),
N#CCCC(Br)(C#N)CBr (stereo not given),,inactive
Oc1cc(Cl)c(Cl)cc1Cl,71.8 µM (active),
O=CCCl,,inactive
CC(C)O.CC(C)O.OCCN(CCO)CCO.OCCN(CCO)CCO.[Ti],,inactive
OCCN(CCO)CCO,,inactive
O=C(N[C@H]1CN2CCC1CC2)c1ccc2c(c1)OCCO2,,inactive
